Measured values: PubChem BioAssay (NCI)
About 83,000 compounds went through this panel and 20% of them were active in at least one assay; those are over-represented in the sample as a whole.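 Plates (96-well) were seeded with cells, treated with compound at one concentration, and incubated for 48 hours before percent growth was determined.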 Active and inactive are the calls of the source. Rule for the calls: active = growth percent below 10; inactive = the rest.

Columns and labels:
Experiment in all cases: NCI-60 one-dose screen, 48 h (100 = growth as untreated, 0 = no growth, -100 = all killed)
Conditions in all cases: 10 µM unless noted
HCT-15 colon = test system: HCT-15 colon
HT29 colon = test system: HT29 colon
SNB-75 CNS = test system: SNB-75 CNS
SNB-19 CNS = test system: SNB-19 CNS
U251 CNS = test system: U251 CNS
PC-3 prostate = test system: PC-3 prostate
SK-MEL-5 melanoma = test system: SK-MEL-5 melanoma
UACC-62 melanoma = test system: UACC-62 melanoma
LOX IMVI melanoma = test system: LOX IMVI melanoma
SK-MEL-28 melanoma = test system: SK-MEL-28 melanoma

Measured: growth

Cc1ccsc1C(=O)CC(=O)C(F)(F)C(F)(F)C(F)(F)F
inactive: HCT-15 colon 111% | HT29 colon 111% | SNB-75 CNS 92.3% | SNB-19 CNS 111% | U251 CNS 103% | PC-3 prostate 91.2% | SK-MEL-5 melanoma 109% | UACC-62 melanoma 96.7% | LOX IMVI melanoma 97.8% | SK-MEL-28 melanoma 103%

CCCCCCCCCCCCCCCCCC(=O)OCCCCCCCCCCCCC
inactive: HCT-15 colon 108% | HT29 colon 103% | SNB-75 CNS 104% | SNB-19 CNS 113% | U251 CNS 108% | PC-3 prostate 102% | SK-MEL-5 melanoma 114% | UACC-62 melanoma 113% | LOX IMVI melanoma 103% | SK-MEL-28 melanoma 125%

CN1C2CCC1/C(=C\c1ccc(Cl)cc1)C(=O)/C2=C/c1ccc(Cl)cc1
inactive: HCT-15 colon 54.2% | HT29 colon 47.1% | SNB-75 CNS 71.6% | SNB-19 CNS 64.1% | U251 CNS 13.6% | PC-3 prostate 51.8% | SK-MEL-5 melanoma 66.9% | UACC-62 melanoma 47.4% | LOX IMVI melanoma 35.1% | SK-MEL-28 melanoma 91.6%

CCCC(CCC)(C(N)=O)C(=O)O
inactive: HCT-15 colon 105% | HT29 colon 101% | SNB-75 CNS 104% | SNB-19 CNS 112% | U251 CNS 106% | PC-3 prostate 121% | SK-MEL-5 melanoma 110% | UACC-62 melanoma 106% | LOX IMVI melanoma 93.5% | SK-MEL-28 melanoma 113%

CS(=O)(=O)c1ccc(C(=O)Nc2ccc(Cl)c(-c3ccccn3)c2)c(Cl)c1
active: HT29 colon -7.2% | PC-3 prostate 7.55%
inactive: HCT-15 colon 22.7% | SNB-75 CNS 14% | SNB-19 CNS 51.1% | U251 CNS 15.5% | SK-MEL-5 melanoma 10.9% | UACC-62 melanoma 19.7% | LOX IMVI melanoma 16% | SK-MEL-28 melanoma 23.2%

COc1cc(C2CC(c3ccc(C)cc3)=NN2C=O)ccc1Oc1ccnc2cc(Cl)ccc12 (stereo not given)
inactive: HCT-15 colon 97.4% | HT29 colon 92.3% | SNB-19 CNS 29.5% | PC-3 prostate 85.3% | SK-MEL-5 melanoma 97.1% | UACC-62 melanoma 55.8% | LOX IMVI melanoma 76% | SK-MEL-28 melanoma 101%
active: SNB-75 CNS -36.1% | U251 CNS 7.3%

CCN1C(=O)N(CC)C2C1NN=c1s/c(=C\c3ccc(Br)cc3)c(=O)n12 (stereo not given)
active: HT29 colon 5.08% | SK-MEL-5 melanoma -4.8%
inactive: HCT-15 colon 11.4% | SNB-75 CNS 26.2% | SNB-19 CNS 21.4% | U251 CNS 16.5% | PC-3 prostate 18.6% | UACC-62 melanoma 39.9% | LOX IMVI melanoma 25.1% | SK-MEL-28 melanoma 59.9%

O=c1c2cc(Br)cc(Br)c2nc(-c2ccc(Cl)cc2)n1/N=C\c1ccccc1F
inactive: HCT-15 colon 88.3% | HT29 colon 77.3% | SNB-75 CNS 13.7% | SNB-19 CNS 68.8% | U251 CNS 55.1% | SK-MEL-5 melanoma 89.4% | UACC-62 melanoma 70.7% | LOX IMVI melanoma 70.3% | SK-MEL-28 melanoma 98.4%
active: PC-3 prostate -87.1%

CCC(=O)OCc1ccc(OC)cc1
inactive: HCT-15 colon 108% | HT29 colon 102% | SNB-75 CNS 104% | SNB-19 CNS 100% | U251 CNS 97.3% | PC-3 prostate 88.1% | SK-MEL-5 melanoma 108% | UACC-62 melanoma 105% | LOX IMVI melanoma 98% | SK-MEL-28 melanoma 111%

CN(C)CCCn1c(=O)c2cc([N+](=O)[O-])ccc2c2cnc3[nH]ccc3c21
inactive: HCT-15 colon 48% | HT29 colon 16.2% | SNB-75 CNS 49.5% | SNB-19 CNS 53.5% | U251 CNS 57.4% | PC-3 prostate 48.4% | SK-MEL-5 melanoma 69.4% | UACC-62 melanoma 74.6% | LOX IMVI melanoma 38.5% | SK-MEL-28 melanoma 104%

CCCCCCCCCCCCC1CCC(=O)O1 (stereo not given)
inactive: HCT-15 colon 91.7% | HT29 colon 90.6% | SNB-75 CNS 95% | SNB-19 CNS 98.3% | U251 CNS 101% | PC-3 prostate 95.8% | SK-MEL-5 melanoma 99.7% | UACC-62 melanoma 98.5% | LOX IMVI melanoma 93.5% | SK-MEL-28 melanoma 96.4%

COC(=O)CSc1ccc(Cl)cc1
inactive: HCT-15 colon 106% | HT29 colon 103% | SNB-75 CNS 94.9% | SNB-19 CNS 103% | U251 CNS 103% | PC-3 prostate 107% | SK-MEL-5 melanoma 114% | UACC-62 melanoma 114% | LOX IMVI melanoma 102% | SK-MEL-28 melanoma 108%

O/N=C1\c2ccccc2-c2ccc(Br)cc21
inactive: HCT-15 colon 102% | HT29 colon 101% | SNB-75 CNS 107% | SNB-19 CNS 104% | U251 CNS 104% | PC-3 prostate 101% | SK-MEL-5 melanoma 104% | UACC-62 melanoma 105% | LOX IMVI melanoma 105% | SK-MEL-28 melanoma 118%

NS(=O)(=O)c1ccc(CCn2c(SCC(=O)N/N=C/c3cccnc3)nc3ccccc3c2=O)cc1
inactive: HCT-15 colon 83% | HT29 colon 109% | SNB-75 CNS 90.8% | SNB-19 CNS 100% | U251 CNS 87.7% | PC-3 prostate 83.8% | SK-MEL-5 melanoma 79.5% | UACC-62 melanoma 84.5% | LOX IMVI melanoma 85% | SK-MEL-28 melanoma 101%

Clc1cc2nc(-c3ccccc3)c(-c3ccccc3)nc2cc1Cl
inactive: HCT-15 colon 88.7% | HT29 colon 88.5% | SNB-75 CNS 87.9% | SNB-19 CNS 102% | U251 CNS 95.7% | PC-3 prostate 77.3% | SK-MEL-5 melanoma 89.4% | UACC-62 melanoma 84.7% | LOX IMVI melanoma 86.2% | SK-MEL-28 melanoma 101%

CN(C)c1ccc(/C=C\c2cccc[n+]2C)cc1
inactive: HCT-15 colon 104% | HT29 colon 34.4% | SNB-75 CNS 70.1% | SNB-19 CNS 31.8% | U251 CNS 33% | PC-3 prostate 11% | SK-MEL-5 melanoma 24.2% | UACC-62 melanoma 81.3% | LOX IMVI melanoma 50% | SK-MEL-28 melanoma 56.6%

NC(=S)N1N=C(c2ccc(Cl)cc2)CC1c1cc2ccccc2[nH]c1=O (stereo not given)
inactive: HCT-15 colon 104% | HT29 colon 95.3% | SNB-75 CNS 106% | SNB-19 CNS 101% | U251 CNS 107% | PC-3 prostate 87.5% | SK-MEL-5 melanoma 107% | UACC-62 melanoma 97.7% | LOX IMVI melanoma 105% | SK-MEL-28 melanoma 115%

COc1cccc(NC(=O)OC(C)C)c1
inactive: HCT-15 colon 96.3% | HT29 colon 105% | SNB-75 CNS 96.7% | SNB-19 CNS 116% | U251 CNS 94.9% | PC-3 prostate 93.5% | SK-MEL-5 melanoma 109% | UACC-62 melanoma 108% | LOX IMVI melanoma 102% | SK-MEL-28 melanoma 108%

Cc1ccc2c(C)c3c(ccc4ccccc43)c[n+]2c1
active: SK-MEL-5 melanoma -25.6%
inactive: HCT-15 colon 95.8% | HT29 colon 88.1% | SNB-75 CNS 65% | SNB-19 CNS 24% | U251 CNS 24.5% | PC-3 prostate 52.9% | UACC-62 melanoma 74.2% | LOX IMVI melanoma 91.9% | SK-MEL-28 melanoma 77.8%

CC(=O)Cc1ccccn1
inactive: HCT-15 colon 98.6% | HT29 colon 95.9% | SNB-75 CNS 104% | SNB-19 CNS 114% | U251 CNS 93.5% | PC-3 prostate 94.8% | SK-MEL-5 melanoma 105% | UACC-62 melanoma 108% | LOX IMVI melanoma 103% | SK-MEL-28 melanoma 106%

CC(C)[C@@]12C[C@@H](OC(=O)[C@H]3CO3)[C@@](C)(O1)[C@@H]1CC[C@@H](C)[C@H]1[C@@H]2OC(=O)/C=C/c1ccccc1
inactive: HCT-15 colon 55.5% | HT29 colon 84.3% | SNB-75 CNS 71.4% | SNB-19 CNS 86.6% | U251 CNS 67.8% | PC-3 prostate 60.7% | SK-MEL-5 melanoma 93.4% | UACC-62 melanoma 70.1% | LOX IMVI melanoma 70.9% | SK-MEL-28 melanoma 106%

COc1ccc(/C=C(\C#N)c2cc(OC)c(OC)c(OC)c2)cc1
active: HT29 colon 6.29% | SK-MEL-5 melanoma -37.4%
inactive: HCT-15 colon 15.2% | SNB-75 CNS 30.3% | SNB-19 CNS 43% | U251 CNS 15.4% | PC-3 prostate 28% | UACC-62 melanoma 36.2% | LOX IMVI melanoma 27% | SK-MEL-28 melanoma 56.6%

CN1C(=O)C(C(=O)/C=C/c2ccccc2C(=O)O)C(=O)N(C)C1=O
inactive: HCT-15 colon 110% | HT29 colon 98.8% | SNB-75 CNS 86.7% | SNB-19 CNS 105% | U251 CNS 97% | PC-3 prostate 96.4% | SK-MEL-5 melanoma 108% | UACC-62 melanoma 95% | LOX IMVI melanoma 94.7% | SK-MEL-28 melanoma 109%

CCN(CC)Cc1cc(Nc2ccnc3ccc(OC)cc23)ccc1O
active: HT29 colon -24.3% | LOX IMVI melanoma 4.78%
inactive: HCT-15 colon 32.4% | SNB-75 CNS 101% | SNB-19 CNS 74.4% | U251 CNS 35% | PC-3 prostate 39.8% | SK-MEL-5 melanoma 50.4% | UACC-62 melanoma 87.7% | SK-MEL-28 melanoma 105%

CC(C)(CCc1ccccn1)C(=O)CCCc1ccccn1
inactive: HCT-15 colon 108% | HT29 colon 97% | SNB-75 CNS 102% | SNB-19 CNS 94% | U251 CNS 100% | PC-3 prostate 89% | SK-MEL-5 melanoma 104% | UACC-62 melanoma 89.8% | LOX IMVI melanoma 94.2% | SK-MEL-28 melanoma 115%

CCOC(=O)c1ccc2c(c1)[n+](=O)c(C(=O)c1ccc3ccccc3c1)c(C(F)(F)F)n2[O-]
active: HCT-15 colon -96.1% | HT29 colon -97.4% | SNB-75 CNS -100% | SNB-19 CNS -85.5% | U251 CNS -100% | PC-3 prostate -99.2% | SK-MEL-5 melanoma -100% | UACC-62 melanoma -97.2% | LOX IMVI melanoma -97.5% | SK-MEL-28 melanoma -96.3%

CC1CCCN(CCCCOc2ccc(-c3ccc(C#N)cc3)cc2)C1 (stereo not given)
inactive: HCT-15 colon 56.4% | HT29 colon 14.6% | SNB-75 CNS 90.3% | SNB-19 CNS 95.3% | U251 CNS 71.7% | PC-3 prostate 75.4% | SK-MEL-5 melanoma 46.2% | UACC-62 melanoma 89.8% | LOX IMVI melanoma 83.9% | SK-MEL-28 melanoma 100%

CC(=O)O[C@@H]1CC2C(C)(C)CCCC2(C)C2=C1C(=O)C(C(C)C)=CC2=O (stereo not given in full)
active: HCT-15 colon -8% | HT29 colon 0.85% | SNB-75 CNS -11.8% | U251 CNS 3.62% | SK-MEL-5 melanoma -93.3% | UACC-62 melanoma -64.4% | SK-MEL-28 melanoma -16.8%
inactive: SNB-19 CNS 20.9% | PC-3 prostate 12% | LOX IMVI melanoma 10.6%
